# Data as given in the supplement of paper PMC11417369.
# In all, about 25,000 sequences were measured (“ln(normalized median fluorescence intensity)”: median about 7.1, highest 2% from about 10 on). This is one part of a sample in which the highest values are shown more often than they occur.
# Tested on: PfSIP2 AP2 domain 1 (GST-tagged)
# Assay: gcPBM binding intensity (ln(normalized median fluorescence intensity)); higher = stronger DNA binding
# Outline: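 After 1 h on an Agilent 4 × 180k array of primer-extended double-stranded 36-bp intergenic genomic probes and negative controls, bound GST-tagged P. falciparum DNA-binding domains were detected with Alexa488 anti-GST antibody and scanned at 488 nm. The domains had been expressed in E. coli, and binding took place in 1× PBS with 1% milk, 0.2 mg/ml BSA, 0.5% salmon testes DNA and 0.03% Triton X-100. Binding intensity is the highest Masliner-normalised natural-log median intensity across replicate spots of either probe orientation.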
row,Sequence,gcPBM binding intensity (ln)
1,AAAATGTATATTGGCGCATGTAAACAAATACTATAC [TGCATGCA_site385],7.13
2,GTTATATTTAAAATAGTGCAATAAAAATAATAATAT,8.42
3,TATGTATAAATATATGCACACATATATATATTTATA [CACACA_site9150],7.18
4,TATTTTTGGTTATGTGTGCACTATGAACAACAAAAT,10.5
5,GTATAATTATGTGCACGTACATATTTTATTATATAT [XGTACX_site8586],9.21
6,TTTGTAGTTTGCACATGTACACATTTCAAAATAAAG [XGTACX_site7568],7.49
7,TAAATATATAAATACACACAAACATACATATATATA [CACACA_site4050],7.55
8,TGTGTATATATGCTGGTGCAACTTTAAAAAATAATC,10.1
9,TTCTTTGTAGTATATTAACACACAACTGTTTATAAT [CACACA_site9305],7.27
10,TTATTTTATTTTTTTGTGCACATATATATTTATAAA [GTGCAC_site9615],9.43
11,ATTTCTTTTGTTATAGTGCATAATATTTATGTACGT,8.59
12,TTTATATTTTTTTTTGCACACTTTAAAAAAATATAT [CACACA_site1146],7.4
13,AAATTTATTTCTGTGTGTCCACAAAAAAAAATCTTT [XGTACX_site691],6.91
14,ATTTATTTATACAAAGTGCAATATTTTGTTAAAGTC [GTGCAC_site9618],7.89
15,TTTAAATACAGACATACACACATACACAGACATATA [CACACA_site4460],6.97
16,ATTATATAACAAAATAGTACATATATTTATTACATC [XGTACX_site336],6.99
17,ATTGTGGCAATATATTGTACATGTAATATAAATATA [XGTACX_site5415],7.06
18,AAAAATTTAATTATTTGTACATAAAATACATTTCTG [XGTACX_site791],6.81
19,TTAAAAAAGTAATTAACACACAATAATGTAATGCAT [CACACA_site4176],6.72
20,ATTAAAAAATCCATAGTGCACTACGATAGGTTCCGA [GTGCAC_site9463],10.5
21,ACATATAAATATTGTGTGCACACACATAATATATAT,8.29
22,GAAAATAAAATAAATGCATGTAAATTTAATGTAATG [TGCATGCA_site996],6.87
23,AAACAGAATACATATACACACATACAAAAAAGTGCA [CACACA_site8235],7.52
24,ACACATACACATTAGGTGCATATATTTCAATATTAC [GTGCAC_site9423],10.3
25,CAGTTGTTAATTTGTGTGCACCAAATATTATACATA,11.2
26,CTTTTAAATTATTTTTGTACATAATTATATATATAT [XGTACX_site4128],8.44
